# The supplement of paper PMC7724964
# T1: RARA 175-421 Hormone_recep (domain begin residue: 175, domain end residue: 421), P10276
# T1 chain: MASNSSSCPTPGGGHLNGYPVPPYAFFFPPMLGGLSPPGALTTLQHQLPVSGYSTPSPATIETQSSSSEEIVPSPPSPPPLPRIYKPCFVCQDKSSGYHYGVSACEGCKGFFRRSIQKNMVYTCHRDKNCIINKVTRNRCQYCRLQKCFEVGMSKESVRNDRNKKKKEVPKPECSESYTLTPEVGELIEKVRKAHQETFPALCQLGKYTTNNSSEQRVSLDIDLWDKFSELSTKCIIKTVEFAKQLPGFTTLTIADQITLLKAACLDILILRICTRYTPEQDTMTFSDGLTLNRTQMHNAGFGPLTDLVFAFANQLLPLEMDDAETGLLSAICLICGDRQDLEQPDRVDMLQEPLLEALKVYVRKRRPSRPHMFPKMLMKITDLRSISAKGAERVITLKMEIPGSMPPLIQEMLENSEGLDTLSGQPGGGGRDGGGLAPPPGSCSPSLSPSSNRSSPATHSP
# T2: IRS1 157-267 IRS (domain begin residue: 157, domain end residue: 267), P35568
# T2 chain: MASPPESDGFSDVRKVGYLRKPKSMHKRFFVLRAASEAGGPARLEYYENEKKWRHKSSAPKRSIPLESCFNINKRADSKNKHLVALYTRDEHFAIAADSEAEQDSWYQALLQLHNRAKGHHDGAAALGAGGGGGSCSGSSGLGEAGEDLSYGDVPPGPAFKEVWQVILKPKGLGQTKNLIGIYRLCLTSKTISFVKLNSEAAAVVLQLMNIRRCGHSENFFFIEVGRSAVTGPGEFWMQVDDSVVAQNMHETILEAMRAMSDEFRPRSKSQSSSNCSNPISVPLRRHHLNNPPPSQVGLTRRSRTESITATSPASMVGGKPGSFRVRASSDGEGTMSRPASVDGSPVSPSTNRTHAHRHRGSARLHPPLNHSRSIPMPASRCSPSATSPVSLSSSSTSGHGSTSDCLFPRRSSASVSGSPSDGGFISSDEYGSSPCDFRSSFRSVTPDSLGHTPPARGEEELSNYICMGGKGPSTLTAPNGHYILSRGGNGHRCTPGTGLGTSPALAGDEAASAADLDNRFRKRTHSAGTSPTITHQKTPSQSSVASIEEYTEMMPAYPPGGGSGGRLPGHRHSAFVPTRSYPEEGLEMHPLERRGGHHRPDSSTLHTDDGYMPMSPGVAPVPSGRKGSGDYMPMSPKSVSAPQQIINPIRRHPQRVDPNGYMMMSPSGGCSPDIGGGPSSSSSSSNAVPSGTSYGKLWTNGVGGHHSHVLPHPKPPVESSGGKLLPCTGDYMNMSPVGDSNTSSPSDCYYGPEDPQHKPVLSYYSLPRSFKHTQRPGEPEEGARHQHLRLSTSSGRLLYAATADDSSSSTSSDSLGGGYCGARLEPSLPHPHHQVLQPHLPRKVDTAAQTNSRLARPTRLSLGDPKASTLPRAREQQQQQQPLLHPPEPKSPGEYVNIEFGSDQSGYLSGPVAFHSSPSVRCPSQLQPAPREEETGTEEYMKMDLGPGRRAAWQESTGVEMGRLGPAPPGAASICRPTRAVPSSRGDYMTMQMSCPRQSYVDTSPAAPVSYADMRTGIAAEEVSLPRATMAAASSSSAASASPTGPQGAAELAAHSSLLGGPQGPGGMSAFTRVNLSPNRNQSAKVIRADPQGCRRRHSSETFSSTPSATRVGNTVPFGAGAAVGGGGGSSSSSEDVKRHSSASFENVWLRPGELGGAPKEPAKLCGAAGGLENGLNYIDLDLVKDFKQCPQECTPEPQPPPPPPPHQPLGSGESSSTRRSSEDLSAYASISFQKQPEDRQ
# T3: KAT8 2-458 Tudor-knot+MOZ_SAS (domain begin residue: 2, domain end residue: 458), Q9H7Z6
# T3 chain: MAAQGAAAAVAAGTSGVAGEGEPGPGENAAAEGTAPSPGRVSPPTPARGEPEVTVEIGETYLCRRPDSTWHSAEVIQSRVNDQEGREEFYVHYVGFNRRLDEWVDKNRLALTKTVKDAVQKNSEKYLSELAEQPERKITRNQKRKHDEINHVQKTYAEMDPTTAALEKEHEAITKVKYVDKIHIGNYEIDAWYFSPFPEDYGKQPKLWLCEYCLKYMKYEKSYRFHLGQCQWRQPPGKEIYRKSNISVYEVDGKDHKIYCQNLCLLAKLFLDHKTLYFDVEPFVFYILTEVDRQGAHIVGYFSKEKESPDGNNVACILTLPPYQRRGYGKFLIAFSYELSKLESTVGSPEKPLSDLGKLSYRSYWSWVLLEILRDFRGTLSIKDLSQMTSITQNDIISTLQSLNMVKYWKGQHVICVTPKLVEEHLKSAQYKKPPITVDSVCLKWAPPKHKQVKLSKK
# T4: TDRD1 261-449 TUDOR (domain begin residue: 261, domain end residue: 449), Q9BXT4
# T4 chain: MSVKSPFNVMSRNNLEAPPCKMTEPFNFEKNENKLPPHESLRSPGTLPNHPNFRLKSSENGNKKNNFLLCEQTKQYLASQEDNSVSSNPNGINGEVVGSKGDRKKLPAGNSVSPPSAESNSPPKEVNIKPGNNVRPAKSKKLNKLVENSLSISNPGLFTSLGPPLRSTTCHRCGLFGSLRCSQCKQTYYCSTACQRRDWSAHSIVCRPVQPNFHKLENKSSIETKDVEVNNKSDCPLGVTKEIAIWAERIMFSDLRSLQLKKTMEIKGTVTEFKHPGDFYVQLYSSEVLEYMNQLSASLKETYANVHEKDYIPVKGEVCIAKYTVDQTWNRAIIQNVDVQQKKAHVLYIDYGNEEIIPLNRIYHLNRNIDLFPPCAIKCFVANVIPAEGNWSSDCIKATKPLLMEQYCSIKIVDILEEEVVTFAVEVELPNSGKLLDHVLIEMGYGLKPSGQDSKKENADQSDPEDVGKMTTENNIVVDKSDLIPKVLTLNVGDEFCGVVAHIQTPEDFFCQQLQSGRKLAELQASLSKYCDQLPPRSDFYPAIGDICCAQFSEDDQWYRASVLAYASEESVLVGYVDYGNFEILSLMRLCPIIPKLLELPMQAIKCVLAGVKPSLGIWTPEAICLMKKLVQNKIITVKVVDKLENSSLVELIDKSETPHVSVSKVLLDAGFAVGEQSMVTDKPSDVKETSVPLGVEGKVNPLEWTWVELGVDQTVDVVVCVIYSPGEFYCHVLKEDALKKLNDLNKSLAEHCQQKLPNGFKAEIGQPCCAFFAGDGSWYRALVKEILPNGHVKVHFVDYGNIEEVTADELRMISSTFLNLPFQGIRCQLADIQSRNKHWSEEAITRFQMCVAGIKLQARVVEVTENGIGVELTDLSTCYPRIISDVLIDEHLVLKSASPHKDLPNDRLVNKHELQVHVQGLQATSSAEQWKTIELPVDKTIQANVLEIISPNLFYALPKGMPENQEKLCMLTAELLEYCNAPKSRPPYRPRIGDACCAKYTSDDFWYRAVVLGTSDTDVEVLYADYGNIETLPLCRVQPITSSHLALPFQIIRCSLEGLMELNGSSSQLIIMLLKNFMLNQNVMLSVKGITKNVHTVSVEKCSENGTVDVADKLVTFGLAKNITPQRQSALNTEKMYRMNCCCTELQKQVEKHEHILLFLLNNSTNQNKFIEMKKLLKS
# Legend:
# Test in all cases: phage ELISA signal ratio (GST-PRM binding over GST background); higher = stronger binding of peptide-phage to the PRM
# [1] = target: HSPA9 438-651 HSP70 (domain begin residue: 438, domain end residue: 651), P38646
# Outline: (§1)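 Five rounds of selection were carried out against human peptide recognition domains fused to the C-terminus of glutathione S-transferase (GST) and expressed in 96-well plates. The M13 phage library presented randomized hexadecapeptides, cysteine-free and glycine-flanked, on the gene-8 major coat protein. For each value, the phage ELISA signal on the GST-domain fusion was divided by the signal on GST alone.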
# [2] = target: T1, RARA 175-421 Hormone_recep (domain …
# Outline: as §1
# [3] = target: T2, IRS1 157-267 IRS (domain begin residue: …
# Outline: as §1
# [4] = target: KARS 71-214 tRNA_anti-codon (domain begin residue: 71, domain end residue: 214), Q15046
# Outline: as §1
# [5] = target: T3, KAT8 2-458 Tudor-knot+MOZ_SAS (domain …
# Outline: as §1
# [6] = target: T4, TDRD1 261-449 TUDOR (domain begin …
# Outline: as §1
# [7] = target: KDM6A 1-520 TPR_8 (domain begin residue: 1, domain end residue: 520), O15550
# Outline: as §1
# Chain of KDM6A 1-520 TPR_8 (domain begin residue: 1, domain end residue: 520), O15550 (O15550 whole entry): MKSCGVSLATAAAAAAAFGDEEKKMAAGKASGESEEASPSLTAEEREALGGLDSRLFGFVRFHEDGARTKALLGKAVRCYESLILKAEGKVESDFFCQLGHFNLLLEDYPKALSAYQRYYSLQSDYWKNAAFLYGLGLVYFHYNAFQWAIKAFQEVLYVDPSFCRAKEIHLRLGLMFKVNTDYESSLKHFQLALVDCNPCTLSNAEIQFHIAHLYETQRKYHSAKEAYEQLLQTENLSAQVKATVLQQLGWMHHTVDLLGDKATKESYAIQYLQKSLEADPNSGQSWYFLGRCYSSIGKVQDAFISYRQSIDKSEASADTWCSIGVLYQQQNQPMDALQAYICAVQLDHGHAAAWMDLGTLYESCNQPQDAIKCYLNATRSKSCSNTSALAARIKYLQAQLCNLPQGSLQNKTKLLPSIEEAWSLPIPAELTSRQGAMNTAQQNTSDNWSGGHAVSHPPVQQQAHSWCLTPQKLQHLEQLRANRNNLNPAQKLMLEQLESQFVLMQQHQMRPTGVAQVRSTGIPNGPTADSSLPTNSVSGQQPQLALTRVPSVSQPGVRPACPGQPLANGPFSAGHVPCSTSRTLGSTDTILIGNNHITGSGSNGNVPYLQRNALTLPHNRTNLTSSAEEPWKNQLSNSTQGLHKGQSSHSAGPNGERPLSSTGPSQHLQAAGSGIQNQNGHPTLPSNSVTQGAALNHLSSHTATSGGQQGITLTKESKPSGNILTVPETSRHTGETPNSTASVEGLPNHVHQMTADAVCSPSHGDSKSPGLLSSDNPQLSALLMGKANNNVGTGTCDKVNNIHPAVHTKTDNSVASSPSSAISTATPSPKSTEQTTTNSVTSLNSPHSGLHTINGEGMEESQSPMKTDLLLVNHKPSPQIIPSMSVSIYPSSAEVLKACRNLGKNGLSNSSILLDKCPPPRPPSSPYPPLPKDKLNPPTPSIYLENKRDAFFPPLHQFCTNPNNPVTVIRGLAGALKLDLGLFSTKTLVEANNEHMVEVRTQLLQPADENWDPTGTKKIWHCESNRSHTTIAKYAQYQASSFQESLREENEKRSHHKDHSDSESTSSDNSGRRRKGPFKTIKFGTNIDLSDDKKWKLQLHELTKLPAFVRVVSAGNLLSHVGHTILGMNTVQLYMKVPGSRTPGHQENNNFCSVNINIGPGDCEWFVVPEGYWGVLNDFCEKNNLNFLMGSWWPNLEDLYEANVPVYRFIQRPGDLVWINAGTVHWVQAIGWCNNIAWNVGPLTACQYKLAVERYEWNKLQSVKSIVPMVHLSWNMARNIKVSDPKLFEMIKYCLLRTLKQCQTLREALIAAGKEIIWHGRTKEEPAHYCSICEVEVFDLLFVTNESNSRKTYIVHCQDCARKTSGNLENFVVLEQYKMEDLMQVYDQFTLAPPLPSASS
# Chain of KARS 71-214 tRNA_anti-codon (domain begin residue: 71, domain end residue: 214), Q15046 (Q15046 whole entry, looked up, tested part not stated): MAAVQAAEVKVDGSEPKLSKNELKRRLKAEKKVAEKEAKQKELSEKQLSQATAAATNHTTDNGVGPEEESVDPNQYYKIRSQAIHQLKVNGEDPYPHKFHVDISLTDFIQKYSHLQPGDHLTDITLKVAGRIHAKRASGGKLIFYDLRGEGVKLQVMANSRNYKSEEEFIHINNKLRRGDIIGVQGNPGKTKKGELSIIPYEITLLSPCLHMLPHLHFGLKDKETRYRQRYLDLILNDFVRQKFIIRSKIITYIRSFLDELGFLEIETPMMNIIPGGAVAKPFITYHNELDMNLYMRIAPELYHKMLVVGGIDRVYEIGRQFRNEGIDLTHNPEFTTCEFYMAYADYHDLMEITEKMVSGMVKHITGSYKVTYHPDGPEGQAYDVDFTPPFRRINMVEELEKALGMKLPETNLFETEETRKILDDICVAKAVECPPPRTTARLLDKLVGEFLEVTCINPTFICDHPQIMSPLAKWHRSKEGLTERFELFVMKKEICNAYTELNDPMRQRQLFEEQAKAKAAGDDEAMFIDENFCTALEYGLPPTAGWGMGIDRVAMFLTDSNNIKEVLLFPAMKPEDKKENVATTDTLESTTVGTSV
# Chain of HSPA9 438-651 HSP70 (domain begin residue: 438, domain end residue: 651), P38646 (P38646 whole entry, the tested form may be a part): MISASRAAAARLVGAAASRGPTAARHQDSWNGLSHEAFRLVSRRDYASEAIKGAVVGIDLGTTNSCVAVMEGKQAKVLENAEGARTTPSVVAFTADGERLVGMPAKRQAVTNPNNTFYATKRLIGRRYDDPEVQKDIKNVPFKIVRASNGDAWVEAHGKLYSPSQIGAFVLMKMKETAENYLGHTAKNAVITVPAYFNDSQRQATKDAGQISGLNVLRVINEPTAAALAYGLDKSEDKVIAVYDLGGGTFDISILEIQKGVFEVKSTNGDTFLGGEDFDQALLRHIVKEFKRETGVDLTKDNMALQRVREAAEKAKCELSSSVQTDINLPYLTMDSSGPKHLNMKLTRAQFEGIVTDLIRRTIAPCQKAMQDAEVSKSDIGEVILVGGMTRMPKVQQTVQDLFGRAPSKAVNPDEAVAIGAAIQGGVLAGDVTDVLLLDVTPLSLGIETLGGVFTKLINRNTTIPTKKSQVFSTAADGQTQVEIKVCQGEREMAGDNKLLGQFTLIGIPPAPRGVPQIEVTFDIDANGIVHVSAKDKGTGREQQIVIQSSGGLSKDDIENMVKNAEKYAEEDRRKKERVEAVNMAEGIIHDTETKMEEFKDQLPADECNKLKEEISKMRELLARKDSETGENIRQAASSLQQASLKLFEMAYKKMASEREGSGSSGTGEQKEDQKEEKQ
binder,measurement,setting,value
VFTFTMSWDAWEYILY,phage ELISA signal ratio,[1],18.4
STEFFYDWGYWEQMIE,phage ELISA signal ratio,[1],19.8
same,phage ELISA signal ratio,[2],9.16
YFTMDHDAWHYFQLYA,phage ELISA signal ratio,[1],20.2
TYYLDPFAWEYLQAEY,phage ELISA signal ratio,[1],20.2
DLQQWIIDFYIHSMET,phage ELISA signal ratio,[1],20.6
PTLLLWQQIDQVMMKK,phage ELISA signal ratio,[1],20.8
TFSMHRDEFQMLLNMM,phage ELISA signal ratio,[1],23.3
VITMDQSQWDDVMFWL,phage ELISA signal ratio,[1],27.3
PYGLTAEGYERFLWLV,phage ELISA signal ratio,[1],28
SDMNWWEEWDFFLARE,phage ELISA signal ratio,[3],15
GYENWIPEGYRWQDWK,phage ELISA signal ratio,[3],18
IWTWEYNPHYEIIHDM,phage ELISA signal ratio,[3],18.6
DLVDWMSATWNENPWY,phage ELISA signal ratio,[3],20.7
WIPADFQEWMELVAYD,phage ELISA signal ratio,[3],22.4
EQWEIEWLEHFNTYWE,phage ELISA signal ratio,[4],17.2
ETWADYFNVPISWIHE,phage ELISA signal ratio,[4],18.1
DWEWYQYFNAPQPVKG,phage ELISA signal ratio,[4],25.1
YIDHMYDVVMYEEIEW,phage ELISA signal ratio,[5],3.94
same,phage ELISA signal ratio,[6],8.98
QWLEWISPEIDFTPME,phage ELISA signal ratio,[7],3.57
DNAMVIWHSTTELYQH,phage ELISA signal ratio,[7],3.82
VEVDYFNSMYEAMSFM,phage ELISA signal ratio,[7],4.78
HYMEMLYEQLAISQAI,phage ELISA signal ratio,[7],5.05
WSWPDLDVVQDMIVAE,phage ELISA signal ratio,[7],5.09
WAEELYHSTQWLGVTE,phage ELISA signal ratio,[7],5.83
MDMIWDQILPDQFLSK,phage ELISA signal ratio,[7],6.37
YMEMVWDTIQIQPPQD,phage ELISA signal ratio,[7],6.38
WGWDDIPALQEMKPTN,phage ELISA signal ratio,[7],7.16
YHWDNLLEPTIQTYMG,phage ELISA signal ratio,[7],7.69
